The list is not random: actives were taken first. Their share in the collection is about 21%.
SARS PLP yeast: SARS-CoV PLP inhibition in yeast. S. cerevisiae expressing SARS-CoV PLpro, growth rescue. Potency, µM (series often up to 32.9 µM), for inactives: at the top dose activity, positive = growth rescue, actives largely listed as activators. 330,000 tested, 0.19% active. AID 485353; further: potency means the concentration at half of the fitted maximal effect; 0% is about no effect; nearly all actives have a fitted effect of over 55% in size
NS1 function inh: influenza NS1 inhibition | AID 2326 | 270,000 tested, 0.4% active | Potency, µM (highest dose often 46.1 µM), for inactives: at the top dose activity, positive = more growth; further: potency means the concentration at half of the fitted maximal effect; actives are rising curves; nearly all actives have a fitted effect of over 50% in size
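Compounds were scored for reversing the slow growth caused by influenza A NS1 in S. cerevisiae, measured by optical density at 600 nm. Assay medium contained 2% galactose at pH 6.0; NS1-free yeast of the same strain were the positive control.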
Pf growth 48h: P. falciparum growth inhibition at 48 hours (one generation). 310,000 tested, 5.9% active. P. falciparum luciferase growth in erythrocytes, 48 h. Potency, µM (doses to about 28.7 µM), without a hit: top-dose activity change, negative = inhibition, actives largely listed as inhibitors; active means well fitted inhibition curve with a large enough effect; inconclusive means small, poorly fitted or top-dose-only effect, or another doubt; inactive means no such curve, though single readings can be large or run the other way; further: potency means the concentration at half of the fitted maximal effect; on the % scale 0 is the no-effect control and ±100 the full control effect
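Firefly luciferase activity from engineered P. falciparum reports growth; inhibitors lower the luminescent signal. Cultures contained 2% hematocrit erythrocytes at 0.1% final parasitemia.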
Shiga inhibitor: blocks Shiga toxin action in Vero cells. inhibition, % at 38.7 µM. AID 2315. Vero cells, Shiga toxin protein synthesis inhibition reporter. 290,000 tested, 9.2% active; in the data active means inhibition mostly above about 28%, no sharp cut-off; inactive means mostly below about 43%; further: 0% is about no effect
Pf growth 96h: inhibits malaria parasite growth, 96 h. 320,000 tested, 6.9% active. AID 504834. P. falciparum luciferase reporter growth, 96 h. Potency, µM (series often up to 28.7 µM), inactives show at the top dose activity change, negative = inhibition, actives largely listed as inhibitors; active means well fitted inhibition curve with a large enough effect; inconclusive means small, poorly fitted or top-dose-only effect, or another doubt; inactive means no such curve, though single readings can be large or run the other way; further: potency means the concentration at half of the fitted maximal effect; on the % scale 0 is the no-effect control and ±100 the full control effect
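Delayed-death screen, second-generation endpoint: infected erythrocytes, 2% hematocrit, 0.05% parasitemia final; 96 hours at 37 C, 5% CO2; luciferase detection reagent; luminescence decrease equals reduced growth.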
Cycloheximide cs: counter-screen for Shiga toxin inhibitors: cycloheximide protein synthesis inhibition; cell reporter, cycloheximide protein synthesis inhibition counterscreen; max response, %; 300,000 tested, 12% active; in the data active means max response mostly above about 13%, no sharp cut-off; inactive means mostly below about 14%; further: read at 38.3 µM for the half of the compounds with a filed dose; 0% is about no effect
* hit, by the source's call; i = inactive; ? = inconclusive; · = not tested or not shown; + = active, no number; ! = a repeat was not active; [ ] = dose if it differs, or a comment. Unless noted, the call rests on the fitted dose curve.

SMILES	SARS PLP yeast	NS1 function inh	Pf growth 48h	Shiga inhibitor	Pf growth 96h	Cycloheximide cs
CCOc1ccc(S(=O)(=O)N2CCCCCC2)cc1	7%[6.58 µM]	-8%	·	-14	?	9
c1ccc2[nH]c(SCc3cn4cccnc4n3)nc2c1	11%	-3%	70%	-5	10%	-3
N/C(=N\OC(=O)CCCOc1ccccc1)c1ccc(Br)cc1	2%	-18%	8%	-11	?	1
COc1ccc(CCc2nc(C)ccc2O)cc1	25%	-4%	?	+!	38%	37*
CCC(C)n1c(SCC(=O)/C(C#N)=C(\C)N)nc2ccccc2c1=O (centres undefined)	-6%	-13%	-23%	-5	9.3µM*	-5
O=C(O)c1ccc(NCCC2=CCCCC2)c([N+](=O)[O-])c1	-7%	·	18%	6	?	0
N#Cc1ccc(CSc2nnc(-c3c[nH]c4ccccc34)n2-c2ccccc2)cc1	-1%	11%	?	2	?	-2
Cc1cc(Cl)ccc1NC(=S)NC1CCCC1	20%	-11%	-81%	32*	-30%	12*
O=C(Nc1ccccc1)c1ccc2c(c1)OCCO2	-14%	-176%	49%	70*	35%	41*
Cc1cc(NC(=O)C2C3C(=O)N(c4cccnc4)C(C(=O)NC(C)(C)C)C34C=CC2(C)O4)no1 (centres undefined)	0%	4%	-11%	-5	13µM*	-3
O=C(Oc1c(Cl)cc(Cl)c2cccnc12)N1CCOCC1	1%	-7%	-14%	-5	-4%	-4
O=C(O)COc1ccccc1/C=N/NC(=O)Cc1ccccc1	0%	?	-10%	·	10µM*	8
CCN1CCN(C(c2cccs2)C(C)NC(=S)Nc2cccc(C)c2C)CC1 (centres undefined)	3%	5%	47%	-4	?	2
C/C(=N/NC(=O)CNS(=O)(=O)c1ccc(C)cc1)c1cccc([N+](=O)[O-])c1	-1%	·	-14%	-10	?	8
CCOP(=O)(OCC)C(Nc1ccc(C(=O)O)cc1)c1ccccc1 (centres undefined)	1%	0%	-1%	-7	5%	-1
Cc1ccnc(NC(=O)Nc2ccc(Br)cc2Cl)c1	1%	·	434%	91*	49%	47*
CCc1ccc(OC(C)C(=O)Nc2ccc(S(=O)(=O)Nc3nccs3)cc2)cc1 (centres undefined)	-1%	?	12%	24	?	-4
CCOC(=O)N1CCN(Cc2cc(Cl)c3cccnc3c2O)CC1	-6%	-50%	2.6µM*	29	23%	6
CCOc1cc(Cl)c(S(=O)(=O)NCCCN2CCOCC2)cc1Cl	1%	-4%	3%	-6	-12%	-5
Cc1ccccc1NC(=O)CSc1nc(-c2cccs2)nc2cc(=O)[nH]n12	-3%	·	?	·	-4%	·
O=C(CCn1cccc(C(F)(F)F)c1=O)Nc1cccc(C(F)(F)F)c1	1%	0%	-20%	11	37%	-1
COc1cc(OC)cc(-c2nc3ccccc3s2)c1	-9%	-42%	172%	72*	i	46*
CC(C)C(NC(=O)c1ccc(F)cc1)C(=O)N1CCOCC1 (centres undefined)	0%	·	1%	·	-19%	·
Cn1c(SCC2CCCCC2)nnc1-c1ccncc1	2%	-6%	15%	76	?	16*
CCOc1cc(/C=N/NC(=O)c2ccccn2)ccc1OC(=O)c1cccs1	?	13%	29%	43*	9.3µM*	28*
SMILES	SARS PLP yeast	NS1 function inh	Pf growth 48h	Shiga inhibitor	Pf growth 96h	Cycloheximide cs
O=C(Nc1cccc2ccccc12)c1ccc([N+](=O)[O-])cc1	2%	-11%	27%	21	7.4µM*	14*
CCOC(=O)C(NC(=O)c1ccccc1)(OCc1ccccc1)C(F)(F)F (centres undefined)	6%	6%	14%	-3	-8%	-2
COc1cc(/C=C(\C#N)C(=O)Nc2ccccc2F)ccc1OCCN1CCOCC1	-2%	6%	64%	14	-10%	25*
Ic1ccc2c(c1)N(c1ccccc1)c1cc(Nc3ccc4nc5ccc(I)cc5[n+](-c5ccccc5)c4c3)ccc1N2	·	5%	·	·	·	·
Cc1cc(/C=C(\C#N)C(=O)NCC2CCCO2)c(C)n1-c1ccc(Cl)cc1 (centres undefined)	-6%	-1%	10µM*	65*	10µM*	26*
O=C(NCc1ccco1)C12CN(Cc3ccccc3)CC1C(c1ccc([N+](=O)[O-])cc1)=NO2 (centres undefined)	-9%	24%	12µM*	5	0%	7
CC(C)(C)c1ccc(C(=O)OCC(=O)N2CCC(c3ccccc3)=N2)cc1	5%	·	-24%	·	?	·
Cc1c(NC(=O)c2ccccc2)c(=O)n(-c2ccccc2)n1C	9%	3%	25%	12	10µM*	-2
CCOc1ccc(N(C)C(=O)CCc2nnc3ccc(N4CCCCC4)nn23)cc1	5%	12%	-12%	-3	?	-2
Cc1cc(S(N)(=O)=O)ccc1N=Cc1c(O)n(-c2ccccc2)c(=O)[nH]c1=O	2%	1%	5%	-29	16%	-2
Cc1ccc(/C=N/n2c(C)cc(C)c(C#N)c2=O)cc1	9%	0%	15µM*	8	15µM*	-4
COc1ccc(C(=O)NC(=S)NCc2ccco2)cc1	13%	2%	14%	44*	3%	22*
Cc1ccc(NC(=O)Cn2nnc(C(=O)NCc3cccs3)c2N)cc1Cl	-4%	-8%	37%	38	9.3µM*	11
Cc1c(C(=O)NCc2ccc(S(N)(=O)=O)cc2)oc2ccc(Cl)cc12	-1%	6%	26%	15	0%	-1
Cc1ccc(C)c(S(=O)(=O)N2CCCOC2CNC(=O)C(=O)NCCc2ccco2)c1 (centres undefined)	-4%	0%	-5%	-1	13µM*	14
COc1ccc(N(CC(=O)NCc2ccccc2)S(=O)(=O)c2c(C)n[nH]c2C)cc1	-3%	-3%	-8%	-5	-24%	1
Cc1ccc(SCc2cc(=O)n3ccsc3n2)c(C)c1	-24%	-6%	23%	47	i	21*
O=C(c1cc2c(ccc3ccccc32)o1)N1CCCCC1	-9%	-27%	241%	90*	-28%	52*
Cc1ccc(C)c(OCCn2cc(/C=C(/C#N)C(=O)NCC3CCCO3)c3ccccc32)c1 (centres undefined)	-1%	10%	2.1µM*	-11	45%	-3
Cc1ccc(S(=O)(=O)N(C)c2ccc(OC(=O)c3cccs3)cc2)cc1	1%	·	·	·	·	·
COc1ccc(-c2nc(C(F)(F)F)c(OC)o2)cc1OC	7%	3%	9%	-15	0%	-4
O=S(=O)(O)c1ccc2c(N=Nc3c(O)ccc4ccccc34)cccc2c1	·	0%	·	·	·	·

Source: PubChem BioAssay
